Assay results reported in ChEMBL document CHEMBL3988442, “University of Dundee, Small-Polar-MMV Screening Library” (2021).
Among all 48,000 compounds or so, about 13,000 (27%) showed an effect of 50% or more. The list shows a part of the results.

Test system: Wolbachia pipientis
Test: Anti-Wolbachia Cell-Based Screen
Type: functional
Design: scale not given: in the data most compounds retested in dose-response had high values
Details: 5 µM

SMILES | Percent Effect
O=C(c1cncc(N2CCC3(CCNCC3)CC2)n1)N1CCCC1 | 1.429%
Cc1n[nH]cc1CNC1(c2ccc(Br)cc2)CC1 | -6.578%
CCCS(=O)(=O)N(C)C(=O)CCc1ccsc1 | -1.511%
Cc1nnc(N2CCN(C(=O)NC3CC3)CC2)c(C(N)=O)c1C | -22.89%
CCSC(C)c1nc(-c2ccc(C)nn2)no1 (stereo unspecified) | 3.709%
Cc1nn(C)c(Cl)c1CNCc1ccc(OCC(N)=O)cc1 | 6.399%
O=S(=O)(Cc1c(F)cccc1Cl)Cc1nnnn1C1CC1 | 95.69%
Cc1cn2c(=O)c(-c3ccnc(NC4CCOCC4)n3)cnc2s1 | 101.9%
O=C(CN1CCOC(c2ccccc2C(F)(F)F)C1)NC1CC1 (stereo unspecified) | 8.433%
CC(C)(C)c1cc(NC(=O)CN2CCCC2Cn2cncn2)on1 (stereo unspecified) | 8.198%
CC(C)c1nccn1CC1CCCN1Cc1nc2ccccc2n1C (stereo unspecified) | -4.978%
O=C1CCC2(CCCN(C(=O)c3ccoc3)C2)CN1Cc1ccncc1 (stereo unspecified) | 9.259%
CC(NCc1c(C(C)C)nn(C)c1N1CCOCC1)C(N)=O (stereo unspecified) | 1.644%
CCN1CCCCC1C(=O)N1CCC(OCCOC)CC1 (stereo unspecified) | 73.16%
CC(C)c1nc(-c2cc(C(=O)NCCN(C)C)c3ccccn23)cs1.O=C(O)C(F)(F)F | -4.099%
Cn1cc(CN2CC3(CCN(C(=O)c4cscn4)C3)C2)cn1 | 2.986%
CN1CCO[C@@H]2CN(C(=O)c3ccc4[nH]ccc4c3)CC[C@@H]2C1.O=C(O)C(F)(F)F | -13.85%
CCNc1ncc(C2CC(=O)Nc3c2cnn3Cc2ccncc2)cn1 (stereo unspecified) | 0.3044%
CN1C(=O)c2ccc(C(=O)N(Cc3cnn(C)c3)C3CC3)cc2C1=O | 106.1%
CCn1nc(C)c(CN(CCOC)C(=O)c2ccc(=O)[nH]n2)c1C | -5.597%
O=C(O)CC[C@@H]1CN(c2ncccc2F)CC[C@@H]1N1CCOCC1 | 1.489%
Clc1ccc(CN2CCC3(CC2)CC(c2cccnc2)=NO3)cc1 | 114.5%
Cn1cc(CN2CC[C@@H]3[C@@H]2CCN3Cc2ccc3c(c2)OCO3)cn1.O=C(O)C(F)(F)F.O=C(O)C(F)(F)F | -8.648%
CS(=O)(=O)CCCNC(=O)NC1CC(c2cccc(Cl)c2)C1 (stereo unspecified) | -3.705%

SMILES | Percent Effect
Cc1oc(-c2ccccc2)nc1CC(=O)NC1=NCCS1 | -12.38%
COC(=O)N1CCC(NC(=O)N2CCCC2c2ccsc2)CC1 (stereo unspecified) | 22.17%
O=C(NCC(F)(F)F)C1CCCN(Cc2ccno2)C1 (stereo unspecified) | -13.93%
COC[C@@]12CC[C@@H](N3CCOCC3)C[C@H]1CCN(c1ccc(Cl)cn1)C2 | -5.579%
Cc1nnc(NC(=O)CN2CCc3nn(C(C)C)c(=O)cc3C2)s1 | 104%
CCc1noc(CCCC(=O)N2CCCC(c3ccn[nH]3)C2)n1 (stereo unspecified) | -18.93%
CN(Cc1cc(Cl)cc2cccnc12)CC1CCN(CCO)CC1 | -4.482%
CC1(Cc2ccc3c(c2)OCO3)CCCN(S(=O)(=O)N2CCOCC2)C1 (stereo unspecified) | -4.077%
CCc1cc(N2CCN(c3ccc(Cl)cn3)CC2)n2nccc2n1 | 4.069%
O=C1CC(C(=O)O)C2(CCN(C(=O)NCc3ccc(Cl)cc3)CC2)N1 (stereo unspecified) | 6.317%
CC(CNC(=O)c1c[nH]nn1)Oc1ccc(Cl)cc1 (stereo unspecified) | 99.95%
CC(C)N1CCC(C(=O)NC[C@H]2CCc3ccccc3O2)CC1 | -3.949%
O=C(NCc1cccc(F)c1)N1CCc2ncnc(NC3CC3)c2CC1 | 117.5%
CCn1nnnc1-c1cccc(NC(=O)CCOC(C)C)c1 | 1.671%
O=C(CSc1nc2c(cnn2CCO)c(=O)[nH]1)NC1CCCCC1 | 119.1%
O=C(NCc1ccccn1)N(Cc1ccc(F)cc1F)C1CC1 | -2.472%
O=C1CCC[C@]2(CN(S(=O)(=O)C3CCCCC3)C[C@H]2c2cccnc2)N1 | 155.7%
O=C(NCCNc1cnccn1)N1CC=C(c2ccc(O)cc2)CC1 | -14.06%
Cc1cc(NC(=O)CCN2CCCC2Cn2cccn2)no1 (stereo unspecified) | 85.34%
Cc1nc(-c2ccccc2)cc2nn(CC(N)=O)c(=O)n12 | 117.5%
CC(C)Nc1ccnc(N2Cc3cnc(C(C)(C)C)nc3C2)n1 | 10.33%
c1cc(CNCc2ccnc(N3CCCCC3)c2)c2c(c1)OCCCO2 | -27.55%
Cc1ccc(S(=O)(=O)NC(=O)CCOCC(C)C)s1 | 14.43%
CC(C)N(C)[C@@H]1CCN(c2ncccn2)[C@H]1Cc1ccncc1.O=C(O)C(F)(F)F.O=C(O)C(F)(F)F | -5.254%

SMILES | Percent Effect
O=C(O)C(F)(F)F.c1cc(CNCC2Cn3nncc3CO2)co1 (stereo unspecified) | -8.195%
CS(=O)(=O)N1CCCC(Cc2cncc(Br)c2)CC1 (stereo unspecified) | 127%
O=C(CCc1ccco1)N1CCc2[nH]nc(COc3ccccc3)c2C1 | 91.35%
COCCc1ncc(CN2CCC(Oc3ccccc3C)CC2)cn1 | 2.53%
Cc1cc(C)cc(CN2CCN(C(=O)COCC3CCCO3)CC2=O)c1 (stereo unspecified) | -14.3%
Cc1csc(NC(=O)C2(C)CCCO2)n1 (stereo unspecified) | -5.614%
COC(=O)NCC(=O)NCC1(c2c(F)cccc2F)CCCC1 | 1.826%
CC(C)(NC(=O)NCc1cccc(Br)c1)C(=O)O | 23.95%
CC(C)C(NC(=O)NCCNc1cnccn1)c1cccs1 (stereo unspecified) | 101.3%
CCn1ncnc1C(C)Nc1cc(C2CC2)ncn1 (stereo unspecified) | 83.57%
CN1CCC(NCC(O)c2cccc(OCc3ccccc3)c2)CC1 (stereo unspecified) | 116.6%
COc1cccc(C(=O)N2CCCCC2CNC(N)=O)c1 (stereo unspecified) | 4.596%
CC(NC(=O)c1cccs1)C(=O)NCc1cccnc1N1CCCCC1 (stereo unspecified) | -0.6319%
CNC(=O)c1ccc(C(=O)N2CCCC(n3cc(C)cn3)C2)cn1 (stereo unspecified) | -2.2%
CN1CC[C@H](c2nnc(Cc3c[nH]c4ccccc34)o2)C1 | -2.7%
Cc1nnc2ccc(NCC3(N4CCCCC4)CCOCC3)nn12 | -7.148%
Cl.c1cc(CNCc2cccc3c2OCCCO3)cc(Cn2cncn2)c1 | 92.05%
Cc1noc(CN(C)C(=O)c2n[nH]c(N)c2-c2ccccc2)n1 | 101.7%
CC(C)c1noc(CCC(=O)N(CC2CCOC2)C2CC2)n1 (stereo unspecified) | 6.067%
Cn1ccnc1CN1CCC2(CC1)CN(c1ccccn1)CCO2.O=C(O)C(F)(F)F.O=C(O)C(F)(F)F | -7.538%
Cn1c(CN2CCCC2)nnc1C1CCCN(C(=O)CN2CCCC2)C1 (stereo unspecified) | -18.41%
NC(=O)CCn1ccc(NCc2cc(F)ccc2Br)n1 | -14.37%
O[C@@]1(Cn2cnc(Cl)c2Cl)CCCN2CCCC[C@@H]21 | 101.1%
Cc1cncc(C2CCN(C(=O)c3ccc(-n4cccn4)nc3)CC2)n1 | 157.3%

SMILES | Percent Effect
CSc1ccc(C(=O)N2CC(=O)N(CC3CC3)CC(O)C2)cc1 (stereo unspecified) | 119.8%
CCN(CCC(=O)OC)S(=O)(=O)c1cnc2c(c1)c(C)nn2C | 10.85%
N#Cc1cccc(N2CCC3(CC2)Nc2ccccc2NC3=O)n1 | -5.007%
COCCN1CCC(CNC(=O)C2(c3ccccc3)CCC2)C1 (stereo unspecified) | 100.1%
COc1ccc(C2=CCN(C(=O)C3CC(=O)N(C4CC4)C3)CC2)cc1 (stereo unspecified) | -2.251%
CC(C)(CNC(=O)C(C)(C)Oc1ccc2c(c1)CCCC2=O)C(N)=O | -6.308%
CO[C@@H](C(=O)NC1CCOCC1)c1ccccc1 | -10.4%
CCN(CCO)C(=O)C1CCC(=O)N(Cc2cccc(OC)c2)C1 (stereo unspecified) | 4.416%
O=C(c1ccccn1)N1CCC(S(=O)(=O)c2ccccc2)C1 (stereo unspecified) | 101.3%
CCc1ccc2nc(C)cc(C(=O)NC[C@@H]3CCNC[C@H]3O)c2c1 | -0.4588%
Cc1[nH]c(=O)sc1S(=O)(=O)N1CCCC1C(=O)NCc1ccsc1 (stereo unspecified) | 1.823%
COCCN1CCCC2(CCN(c3ncnc(C)c3C)C2)C1=O (stereo unspecified) | -47.68%
CCc1nc(CN2CCCN(C(=O)CCSC)CC2)cs1 | -7.739%
CC(C)c1cc(C(=O)N2C[C@@H](C)[C@](O)(C3CC3)C2)[nH]n1 | 9.432%
Cc1ncsc1C(=O)N1CCCC(c2noc(C(C)C)n2)C1 (stereo unspecified) | -0.9065%
O=C(NCCc1cccs1)[C@]12COC[C@H]1CN(Cc1ccccn1)C2.O=C(O)C(F)(F)F.O=C(O)C(F)(F)F | -75.28%
CSCC(C)(O)CNC(=O)c1cc(Br)ccc1Cl (stereo unspecified) | 7.074%
O=C(COC1CCCC1)N1C[C@@H]2CN(Cc3ccoc3)CCO[C@@H]2C1.O=C(O)C(F)(F)F | -10.48%
CC[C@@H](CO)NC(=O)c1coc(COc2ccc(OC)cc2)n1 | -6.129%
COc1ccc(CN2CCCC(n3cccn3)C2)c(Cl)c1OC (stereo unspecified) | 1.14%
Cc1cccc(CS(=O)(=O)CC(=O)N(C)Cc2ccccc2F)c1 | -4.083%
CC(=O)c1ccccc1C(=O)NCC1(CO)CC1 | -16.93%
O=C(O)C(F)(F)F.O=C1CCCN1CC1CN(CC2CCOCC2)Cc2nccn2C1 (stereo unspecified) | -5.52%
Cc1noc(C)c1CN1CCCCC1c1nc(-c2ccccc2)no1 (stereo unspecified) | 11.76%

SMILES | Percent Effect
Cn1nc(C(=O)NCc2ccccn2)c2c1CCS(=O)(=O)C2 | 2.968%
Cc1ncsc1CCN(C)Cc1ccc(CO)o1 | -28.69%
CNCC(=O)Nc1cccc(-c2cnc(NCCS(C)(=O)=O)nc2)c1 | 116.8%
CC(C)NC(=O)CS(=O)(=O)Cc1cc(Cl)c2c(c1)OCCO2 | 2.891%
Cn1cc(-c2csc(N3CCN(c4nccs4)CC3)n2)cn1 | -4.686%
O=C(c1cc2c(s1)CCCCC2)N1CCC(c2ncc[nH]2)CC1 | 88.07%
C=C(C)CNC(=O)C1CCCN(C2CCN(C(C)C)CC2)C1 (stereo unspecified) | -1.601%
CNC(=O)c1cccc(CNC(C)c2cc(Cl)ccc2OC)c1 (stereo unspecified) | 8.961%
O=C(c1ccco1)N1CCN(Cc2nc(C3CC3)no2)CC1 | -17.27%
Cc1nc(CCN)cc(N2CCC(O)(c3ccc(Cl)cc3)CC2)n1 | -10.13%
Cc1nn(C)c(Cl)c1C1CCCN1Cc1nnc(C2CC2)n1C (stereo unspecified) | -12.44%
C[C@]1(O)CCN(Cc2cccnc2)C[C@@H]1Oc1cccc(F)c1 | 99%
CC1CCCCN1C1CN(C(=O)c2sccc2S(N)(=O)=O)C1 (stereo unspecified) | 5.602%
CC(C)c1nccn1C1CCCN(C(=O)c2cccc3c2OCO3)C1 (stereo unspecified) | -5.15%
CCCNC(=O)C(C)Oc1ccccc1 (stereo unspecified) | 7.787%
O=C([C@H]1CCCO1)N1CCN(Cc2cccnc2)c2ncccc2C1 | 109.6%
COCC(=O)NC(c1ccc(Cl)cc1)c1noc(C)n1 (stereo unspecified) | 10.23%
CCc1c(C)nc2cc(C3CCN(Cc4ccc(F)cc4)C3)nn2c1O (stereo unspecified) | 99.62%
COCCCNC(=O)CN(C)C(=O)c1cc(C)ccc1N(C)C(C)C | -2.233%
O=C(NCC1CCN(Cc2ccsc2)CC1)NC1CC1 | 4.525%
